Measurements from PubChem BioAssay AID1304 (The Scripps Research Institute Molecular Screening Center, 2008).
Hit rate of the full screen: of about 220,000 compounds, about 800 (0.36%) were called active. Cut-off read from the data, not from the text of the source: active = activation above about 33% (passing the limit was not always enough); inactive = the rest. What follows is part of a selection rich in actives, with near analogues and random picks from the rest.

The compounds below were run against Neuropeptide Y receptor type 1 (Homo sapiens) (UniProt P25929) (assay: NPY-Y1 receptor potentiators or agonists, primary screen, cell-based (AID 1304;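 note: cells stimulated with NPY at EC10 then isoproterenol at EC100; 0% = low agonist plus stimulus and 100% = saturating agonist plus stimulus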)). Settings: NPY-Y1 expressing cells, potentiator/agonist activation; at 3.6 µM; stronger effect = higher value.
Chain of Neuropeptide Y receptor type 1 (Homo sapiens) (P25929 whole entry, looked up): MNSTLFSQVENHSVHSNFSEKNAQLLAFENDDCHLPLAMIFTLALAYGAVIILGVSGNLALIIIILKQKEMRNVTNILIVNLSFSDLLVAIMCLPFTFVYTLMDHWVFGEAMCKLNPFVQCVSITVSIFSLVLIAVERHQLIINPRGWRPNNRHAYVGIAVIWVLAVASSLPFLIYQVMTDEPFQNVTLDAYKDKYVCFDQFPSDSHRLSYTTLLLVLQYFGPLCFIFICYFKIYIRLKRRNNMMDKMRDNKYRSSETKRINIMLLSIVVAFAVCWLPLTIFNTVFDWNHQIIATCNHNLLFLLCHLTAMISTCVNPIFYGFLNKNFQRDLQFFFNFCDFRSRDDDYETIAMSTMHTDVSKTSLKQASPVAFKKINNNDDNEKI

SMILES | activation
OC(COc1cccc2ccccc12)CN1CCN(c2ccccn2)CC1 (stereo unspecified) | 50.8% (active)
CSc1nc(-c2ccco2)nn1C(=O)CCc1ccccc1 | -13.4% (inactive)
COc1ccc2[nH]c(=S)cc(C)c2c1 | -18.7% (inactive)
Cc1ccc(C(=O)Nc2nnc(-c3cccs3)s2)cc1C | 19.3% (inactive)
CCOC(=O)C1(CC2CCCCO2)CCN(Cc2nc(-c3cccs3)oc2C)CC1 (stereo unspecified) | 1.86% (inactive)
CC(=O)N(CCCN(C)C)c1nc2ccc(C)cc2s1 | -7.71% (inactive)
O=S1(=O)C=C(SCCN2CCCC2)c2ccccc21 | 19% (inactive)
C/C(=N\NC(=O)NC1CCCCC1)c1ccc(OC(F)F)cc1OC(F)F | -17% (inactive)
CC(O)CNCCOc1cccc(Oc2ccccc2)c1 (stereo unspecified) | -10% (inactive)
O=C(Nc1ccc(Cl)cn1)c1ccc2c(c1)OCCO2 | -6.11% (inactive)
Cc1nnc(SC(C(=O)c2ccccc2)c2ccccc2)[nH]c1=O (stereo unspecified) | -19.4% (inactive)
O=c1oc(-c2ccco2)nc2sc3c(c12)CCCCC3 | 9.25% (inactive)
CC(=O)Nc1ccc(S(=O)(=O)NCCc2ccccc2)cc1 | -20.2% (inactive)
Cc1ccc(OCC(O)CN2CCN(CC(O)COc3ccc(C)cc3Cl)CC2)c(Cl)c1 (stereo unspecified) | 6.61% (inactive)
CCn1c2ccccc2c2cc(NC(=O)CNC)ccc21 | -3.25% (inactive)
COc1ccc(C(=O)Nc2ccc(-n3nncc3C(C)(C)C)cc2)cc1 | 1.57% (inactive)
COCCCNC(=O)c1ccc(CNS(=O)(=O)c2ccc(NC(C)=O)cc2)cc1 | 36.8% (active)
O=C(Nc1ccccc1C(F)(F)F)c1cc(-c2ccc(O)cc2)on1 | 42.6% (active)
C#CCOCCOCCOCCNc1nc(N2CCN(C(=O)[C@H](CCCCN)n3cc([C@@H](N)C(C)CC)nn3)CC2)nc(N2CCN(C(=O)[C@H](Cc3ccc(O)cc3)n3cc([C@@H](N)C(C)CC)nn3)CC2)n1 (stereo partly specified) | 111% (active)
O=C(Nc1ccccc1)C1CC(=O)n2c(nc3ccccc32)N1 (stereo unspecified) | 16.2% (inactive)
CC(C)OP(=O)(OC(C)C)C(Nc1ccccc1)c1cccc([N+](=O)[O-])c1 (stereo unspecified) | 6.2% (inactive)
